From PubChem BioAssay (NCATS)
Results filed as inconclusive are left out. Active and inactive are the calls of the source. The call rests on the fitted dose curve.

Key:
[1] = Primary qHTS for inhibitors of SARS-S pseudo-typed particle cell entry (AID 1479145); further: nearly all actives have a fitted effect of over 45% in size; on activity change, negative = inhibition: series mostly up to about 57 µM
[2] = Primary qHTS for Huh7 cytotoxicity: counterscreen for inhibitors of MERS-S pseudotyped particle cell entry (AID 1479147); further: potency means the concentration at half of the fitted maximal effect
[3] = Primary qHTS for inhibitors of MERS-S pseudo-typed particle cell entry (AID 1479149); further: nearly all actives have a fitted effect of over 60% in size; further: potency means the concentration at half of the fitted maximal effect; on activity change, negative = inhibition: series mostly up to about 57 µM
[4] = Primary qHTS for Vero E6 cytotoxicity: counterscreen for inhibitors of SARS-S pseudo-typed particle cell entry (AID 1479150); further: potency means the concentration at half of the fitted maximal effect
On the % scale 0 is the no-effect control and ±100 the full control effect.

COc1ccc2cc([C@H](C)C(=O)O)ccc2c1
inactive: Potency [1] | Potency [2] | Potency [3] | Potency [4]

O=c1[nH]c(=O)n([C@H]2O[C@H](CO)[C@@H](O)[C@@H]2O)cc1/C=C\Br
inactive: Potency [1] | Potency [2] | Potency [3] | Potency [4]

CN1CCN(CC(=O)N2c3ccccc3C(=O)Nc3cccnc32)CC1
inactive: activity change, negative = inhibition [1] -4.78% [at 5.34 µM] | activity change, negative = cytotoxicity [2] 1.37% [at 5.34 µM] | outcome [3] inactive [at 5.34 µM] | outcome [4] inactive [at 5.34 µM]

COC(=O)/C=C\C(=O)OC
inactive: Potency [1] | Potency [2] | Potency [3] | Potency [4]

CC(CN(C)C)C(C)(O)Cc1ccc(Cl)cc1 (stereo unspecified)
inactive: Potency [1] | Potency [2] | Potency [3] | Potency [4]

C[C@@H](CN1CC(=O)NC(=O)C1)N1CC(=O)NC(=O)C1
inactive: Potency [1] | Potency [2] | Potency [3] | Potency [4]

CC(=O)CC/C=C(\C)CC/C=C(\C)CC/C=C(\C)CCC=C(C)C
inactive: Potency [1] | Potency [2] | Potency [3] | Potency [4]

CCOC(=O)NNc1ccc(N(CC)CC(C)O)nn1 (stereo unspecified)
inactive: Potency [1] | Potency [2] | Potency [3] | Potency [4]

CCn1ccc(NS(=O)(=O)c2ccc(N)cc2)nc1=O
inactive: Potency [1] | Potency [2] | Potency [3] | Potency [4]

CC(=O)NCCCS(=O)(=O)O
inactive: Potency [1] | Potency [2] | Potency [3] | Potency [4]

O=C1[C@@H]2[C@H]3CC[C@H](C3)[C@@H]2C(=O)N1CCCCN1CCN(c2ncccn2)CC1
inactive: Potency [1] | Potency [2] | Potency [3] | Potency [4]

NC(=O)N1c2ccccc2C=Cc2ccccc21
inactive: Potency [1] | Potency [2] | Potency [3] | Potency [4]

CCn1nc(C(=O)O)c(=O)c2cc3c(cc21)OCO3
inactive: Potency [1] | Potency [2] | Potency [3] | Potency [4]

CCCc1c2oc(C(=O)O)cc(=O)c2cc2c(=O)cc(C(=O)O)n(CC)c12
inactive: Potency [1] | Potency [2] | Potency [3] | Potency [4]

COC(=O)[C@@H]1[C@H]2C[C@H]3c4[nH]c5ccccc5c4CCN3C[C@@H]2CC[C@@H]1O
inactive: Potency [1] | Potency [2] | Potency [3] | Potency [4]

CCOC(=O)C1=C(C)NC(C)=C(C(=O)OC)C1c1cccc([N+](=O)[O-])c1 (stereo unspecified)
inactive: Potency [1] | Potency [2] | Potency [3] | Potency [4]

Cc1ncc([N+](=O)[O-])n1CC(C)O (stereo unspecified)
inactive: Potency [1] | Potency [2] | Potency [3] | Potency [4]

CC(=O)N(CC(O)CO)c1c(I)c(C(=O)NCCO)c(I)c(C(=O)NCC(O)CO)c1I (stereo unspecified)
inactive: Potency [1] | Potency [2] | Potency [3] | Potency [4]

CCCCCCOc1ccccc1C(N)=O
active: Potency [3] 20 µM
inactive: Potency [1] | Potency [2] | Potency [4]

CCCCCCCCCCCCCCCCO
inactive: Potency [1] | Potency [2] | Potency [3] | Potency [4]

Cc1c(NC(=O)c2cccnc2)c(=O)n(-c2ccccc2)n1C
inactive: Potency [1] | Potency [2] | Potency [3] | Potency [4]

COc1c2occc2cc2ccc(=O)oc12
inactive: Potency [1] | Potency [2] | Potency [3] | Potency [4]

CCO[C@H](Cc1ccc(OCCc2ccc(OS(C)(=O)=O)cc2)cc1)C(=O)O
inactive: Potency [1] | Potency [2] | Potency [3] | Potency [4]

C[C@H]1C[C@@H]2[C@H]([C@@H](O)C[C@@]3(C)[C@H]2CC[C@]3(O)C(=O)CO)[C@@]2(C)C=CC(=O)C=C12
inactive: Potency [1] | Potency [2] | Potency [3] | Potency [4]

Nc1ncnc2c1ncn2[C@@H]1O[C@H](CO)[C@@H](O)[C@H]1O
inactive: Potency [1] | Potency [2] | Potency [3] | Potency [4]

C[C@]12C=CC(=O)C=C1CC[C@@H]1[C@@H]2[C@@H](O)C[C@@]2(C)[C@H]1CC[C@]2(O)C(=O)CO
inactive: Potency [1] | Potency [2] | Potency [3] | Potency [4]

CN(C)CCOC(=O)C(c1ccccc1)C1(O)CCCC1 (stereo unspecified)
inactive: Potency [1] | Potency [2] | Potency [3] | Potency [4]

CC1CCN(CCCC(=O)c2ccc(F)cc2)CC1
inactive: Potency [1] | Potency [2] | Potency [3] | Potency [4]

Cc1cc2cc3c(C)cc(=O)oc3c(C)c2o1
inactive: Potency [1] | Potency [2] | Potency [3] | Potency [4]

C=CC(N)CCC(=O)O (stereo unspecified)
inactive: Potency [1] | Potency [2] | Potency [3] | Potency [4]

O=C(O)CCCCC(=O)O
inactive: Potency [1] | Potency [2] | Potency [3] | Potency [4]

CN[C@@H]1[C@H](O)[C@H](NC)[C@H]2O[C@@]3(O)C(=O)C[C@@H](C)O[C@H]3O[C@@H]2[C@H]1O
inactive: Potency [1] | Potency [2] | Potency [3] | Potency [4]

c1ccc(-c2nc[nH]c2-c2ccccc2)cc1
inactive: Potency [1] | Potency [2] | Potency [3] | Potency [4]

CC(=O)OCC(=O)[C@@]1(O)[C@H](C)C[C@H]2[C@@H]3CCC4=CC(=O)C=C[C@]4(C)[C@@]3(F)[C@@H](O)C[C@@]21C
inactive: Potency [1] | Potency [2] | Potency [3] | Potency [4]

CCN1CCC[C@H]1CNC(=O)c1cc(S(N)(=O)=O)ccc1OC
inactive: Potency [1] | Potency [2] | Potency [3] | Potency [4]

CC(=O)OCC[N+](C)(C)C
inactive: Potency [1] | Potency [2] | Potency [3] | Potency [4]

Cc1ccccc1N1CCN(CCc2nnc3n2CCCC3)CC1
inactive: Potency [1] | Potency [2] | Potency [3] | Potency [4]

C#CCN[C@@H]1CCc2ccccc21
inactive: Potency [1] | Potency [2] | Potency [3] | Potency [4]

NC(=O)c1ncn([C@@H]2O[C@H](CO)[C@@H](O)[C@H]2O)c1O
inactive: Potency [1] | Potency [2] | Potency [3] | Potency [4]

CC(C)CN(C[C@@H](O)[C@H](Cc1ccccc1)NC(=O)O[C@H]1CO[C@H]2OCC[C@H]21)S(=O)(=O)c1ccc(N)cc1
inactive: Potency [1] | Potency [2] | Potency [3] | Potency [4]

Cc1cc(O)cc(C)c1Cl
inactive: Potency [1] | Potency [2] | Potency [3] | Potency [4]

CC(=O)N(c1onc(C)c1C)S(=O)(=O)c1ccc(N)cc1
inactive: Potency [1] | Potency [2] | Potency [3] | Potency [4]

CCCCOC(=O)c1ccc(N)cc1
inactive: Potency [1] | Potency [2] | Potency [3] | Potency [4]

O=c1[nH]c(=O)n([C@H]2CCCO2)cc1F
inactive: Potency [1] | Potency [2] | Potency [3] | Potency [4]

NC(=O)c1cnccn1
inactive: Potency [1] | Potency [2] | Potency [3] | Potency [4]

OCCc1ccccc1
inactive: Potency [1] | Potency [2] | Potency [3] | Potency [4]

NCCCCCC(=O)O
inactive: Potency [1] | Potency [2] | Potency [3] | Potency [4]

CCN(CC)CCNC(=O)c1cc(S(C)(=O)=O)ccc1OC
inactive: Potency [1] | Potency [2] | Potency [3] | Potency [4]

NNC(=O)c1ccncc1
inactive: Potency [1] | Potency [2] | Potency [3] | Potency [4]

COc1ccc(C(=O)c2ccccc2)c(O)c1
inactive: Potency [1] | Potency [2] | Potency [3] | Potency [4]

Cn1c(=O)c2[nH]cnc2n(C)c1=O
inactive: Potency [1] | Potency [2] | Potency [3] | Potency [4]

CSCC[C@H](NC(=O)[C@H](Cc1ccc(OS(=O)(=O)O)cc1)NC(=O)[C@@H](N)CC(=O)O)C(=O)NCC(=O)N[C@@H](Cc1c[nH]c2ccccc12)C(=O)N[C@@H](CCSC)C(=O)N[C@@H](CC(=O)O)C(=O)N[C@@H](Cc1ccccc1)C(N)=O
inactive: Potency [1] | Potency [2] | Potency [3] | Potency [4]

O=C(O)CSCC(=O)NC1CCSC1=O (stereo unspecified)
inactive: Potency [1] | Potency [2] | Potency [3] | Potency [4]

CC(C)c1ccc2oc3nc(N)c(C(=O)O)cc3c(=O)c2c1
active: Potency [2] 10 µM | Potency [4] 7.94 µM
inactive: Potency [1] | Potency [3]

CNC(=O)c1c(I)c(NC(C)=O)c(I)c(C(=O)O)c1I
inactive: Potency [1] | Potency [2] | Potency [3] | Potency [4]

CC(=O)OCC(=O)[C@@]1(O)CC[C@H]2[C@@H]3CCC4=CC(=O)C=C[C@]4(C)[C@@]3(F)[C@@H](O)C[C@@]21C
inactive: Potency [1] | Potency [2] | Potency [3] | Potency [4]

CCC[C@@H]1C[C@@H](C(=O)N[C@@H]([C@H]2O[C@H](SC)[C@H](O)[C@@H](O)[C@H]2O)[C@@H](C)O)N(C)C1
inactive: Potency [1] | Potency [2] | Potency [3] | Potency [4]

CC(CCc1ccccc1)NCC(O)c1ccc(O)c(C(N)=O)c1 (stereo unspecified)
inactive: Potency [1] | Potency [2] | Potency [3] | Potency [4]

O=C(N[C@H](CO)[C@H](O)c1ccc([N+](=O)[O-])cc1)C(Cl)Cl
inactive: Potency [1] | Potency [2] | Potency [3] | Potency [4]

N#C[C@H]1C[C@H]2C[C@@H]2N1C(=O)[C@@H](N)C12CC3CC(CC(O)(C3)C1)C2
inactive: Potency [1] | Potency [2] | Potency [3] | Potency [4]

OC[C@@H](O)[C@@H](O[C@@H]1O[C@H](CO)[C@H](O)[C@H](O)[C@H]1O)[C@H](O)[C@@H](O)CO
inactive: Potency [1] | Potency [2] | Potency [3] | Potency [4]

Cc1c(I)c(=O)n(-c2ccccc2)n1C
inactive: Potency [1] | Potency [2] | Potency [3] | Potency [4]

CCCCOCCOC(=O)c1cccnc1
inactive: Potency [1] | Potency [2] | Potency [3] | Potency [4]

CC(C)=CCC1C(=O)N(c2ccccc2)N(c2ccccc2)C1=O
inactive: Potency [1] | Potency [2] | Potency [3] | Potency [4]

CCCCCCCCCCCCOCCO
inactive: Potency [1] | Potency [2] | Potency [3] | Potency [4]

CO[C@@]1(NC(=O)CSC[C@@H](N)C(=O)O)C(=O)N2C(C(=O)O)=C(CSc3nnnn3C)CS[C@@H]21
inactive: Potency [1] | Potency [2] | Potency [3] | Potency [4]

CCCCCCCCCCCCCCCCCC(=O)OCC(O)CO (stereo unspecified)
inactive: Potency [1] | Potency [2] | Potency [3] | Potency [4]

O=C(O)c1cc(=O)[nH]c(=O)[nH]1
inactive: Potency [1] | Potency [2] | Potency [3] | Potency [4]

CCOC(=O)c1ccc(N)cc1
inactive: Potency [1] | Potency [2] | Potency [3] | Potency [4]

OC[C@H]1O[C@H](O[C@]2(CCl)O[C@H](CCl)[C@@H](O)[C@@H]2O)[C@H](O)[C@@H](O)[C@H]1Cl
inactive: Potency [1] | Potency [2] | Potency [3] | Potency [4]

Cc1ccc(C(=O)c2ccc(CC(=O)O)n2C)cc1
inactive: Potency [1] | Potency [2] | Potency [3] | Potency [4]

CCC(=O)c1c(O)cc(O)cc1O
inactive: Potency [1] | Potency [2] | Potency [3] | Potency [4]

CCC(C(=O)NC(=O)NC(C)=O)c1ccccc1 (stereo unspecified)
inactive: Potency [1] | Potency [2] | Potency [3] | Potency [4]

O=P(O)(O)C(Sc1ccc(Cl)cc1)P(=O)(O)O
inactive: activity change, negative = inhibition [1] -6.9% [at 0.573 µM] | outcome [2] inactive [at 0.573 µM] | outcome [3] inactive [at 0.573 µM] | outcome [4] inactive [at 0.573 µM]
